Shown are actives, neighbours in structure and some others; about 2.1% of the full set was active somewhere.
PfHsp40 rescue – rescue of yeast from PfHsp40 toxicity, primary screen, S. cerevisiae, ATP luminescence; S. cerevisiae expressing PfHsp40, growth rescue; 340,000 tested, 0.68% active; AID 504582, 2011; growth rescue, % at 12.5 µM; in the data active means growth rescue above about 28%, passing the limit was not always enough;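 further: yeast W303a lacking pdr1 and pdr3 grown in galactose medium; growth measured after three days at 30 °C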
VHR inh abs – VHR1 phosphatase inhibitors, primary screen, biochemical, absorbance, uHTS; Dual specificity protein phosphatase 3 (Homo sapiens), P51452; 290,000 tested, 0.52% active; inhibition, % at 13.3 µM; AID 1654, 2009; recombinant VHR phosphatase, pNPP absorbance; in the data active means inhibition above about 50%
Target sequence (P51452 whole entry, looked up): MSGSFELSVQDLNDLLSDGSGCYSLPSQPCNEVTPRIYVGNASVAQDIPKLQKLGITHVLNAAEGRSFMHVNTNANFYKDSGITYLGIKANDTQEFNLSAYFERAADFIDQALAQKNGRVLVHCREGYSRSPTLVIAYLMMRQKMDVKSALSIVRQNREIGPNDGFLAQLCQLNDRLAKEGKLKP
PrPC surface inh – inhibitors of human cell surface prion protein PrPC, primary screen, cell-based, TR-FRET | inhibition, % at 13.8 µM | AID 720596, 2013 | Major prion protein (Homo sapiens), P04156 | 370,000 tested, 0.43% active | TR-FRET read-out; in the data active means inhibition above about 24%; further: 0% = median of the test wells and 100% = reference compound wells
BJeLR lethal – MLPCN primary cell-based screen for lethality selective to Ras in HRASV12 cells | inhibition, % (test concentration not listed) | BJeLR (HRASV12) viability, CellTiter-Glo ATP luminescence, 48 h | 300,000 tested, 0.17% active; in the data active means inhibition above about 50%
MazF activator – activators of E. coli MazEF toxin-antitoxin RNase, primary screen, biochemical, fluorescence, uHTS; activation, % at 20 µM; Endoribonuclease toxin MazF (Escherichia coli (strain K12)), P0AE70; 350,000 tested, 0.32% active; FAM/BHQ RNA-DNA oligo cleavage fluorescence, 5 h; in the data active means activation above about 50%
Target sequence (P0AE70 whole entry, looked up): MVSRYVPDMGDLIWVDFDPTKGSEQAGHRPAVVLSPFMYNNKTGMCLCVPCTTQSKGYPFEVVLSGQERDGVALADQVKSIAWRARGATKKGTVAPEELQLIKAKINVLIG
PrP UTR inh – inhibition of PrP 5' UTR reporter expression | 340,000 tested, 0.35% active | AID 488862, 2010 | inhibition, % (no concentration beside the values) | cell-based PrP 5' UTR mRNA reporter, plate reader; in the data active means inhibition above about 52%; further: 0 = median of the neutral control wells
* marks the source's active call; other numbers are inactive results; . = no result given.

SMILES | PfHsp40 rescue | VHR inh abs | PrPC surface inh | BJeLR lethal | MazF activator | PrP UTR inh
N#Cc1c(NC(=O)/C=C/c2ccco2)sc2c1CCCC2 | 0 | 14 | 4 | 56* | -4 | 2
CC(=O)c1cccc(N=c2scc(-c3ccc(S(=O)(=O)N4CCOCC4)cc3)n2CCO)c1 | 0 | -11 | 24* | 7 | -4 | -16
Cc1ccc(S(=O)(=O)N(CCc2ccccc2)CC(=O)N2CCOCC2)cc1 | . | . | -4 | . | . | .
O=c1[nH]c(CN2CCN(S(=O)(=O)/C=C/c3ccccc3)CC2)nc2cc(Cl)ccc12 | 97* | -8 | -2 | -1 | -6 | -37
COc1ccc(-n2c(-c3ccc(Cl)cc3)c[n+]3c2CCc2ccccc2-3)cc1 | 4 | 20 | 8 | 1 | 17 | -27
O=Nc1c(O)n(Cc2ccc(Cl)c(Cl)c2)c2ccccc12 | 259* | 15 | -5 | -7 | 4 | -3
COc1ccc(C)cc1NS(=O)(=O)c1ccc(NC(=O)CN(c2cc([N+](=O)[O-])ccc2C)S(C)(=O)=O)cc1 | 0 | -4 | -9 | 109* | 0 | -3
CC(C(=O)Nc1ccc(C#N)cc1)N(C)CC(=O)N(C)c1c(N)n(Cc2ccccc2)c(=O)[nH]c1=O (stereo not drawn) | -2 | . | 5 | . | 8 | -57
COc1ccccc1N1CCN(C(=O)c2ccc3c(c2)CCN3S(C)(=O)=O)CC1 | 1 | -26 | 3 | 3 | 11 | -1
O=C(NCc1ccc(Cl)cc1)C(=O)NCC(c1cccnc1)N1CCN(c2ccc(F)cc2)CC1 (stereo not drawn) | 1 | 20 | -2 | 0 | 3 | -2
COc1ccc(S(=O)(=O)N(C)C[C@H]2Oc3c(NC(=O)Cc4ccccc4)cccc3C(=O)N([C@H](C)CO)C[C@@H]2C)cc1 | 0 | . | -7 | . | 2 | -11
CCS(=O)(=O)c1nc(S(=O)(=O)c2ccc(Cl)cc2)c(N2CCC(C(N)=O)CC2)s1 | -1 | 56* | -3 | -3 | 9 | 0
CCOc1ccccc1NC(=O)CNC(=O)N1CC(=O)Nc2ccccc21 | 0 | 51* | -6 | 7 | 3 | -2
COc1ccc(CN2CCN(C3CCC3)CC2CCO)c(F)c1 (stereo not drawn) | 0 | 21 | 3 | 7 | 7 | -38
Cc1ccc[n+](-c2nc([O-])sc2C=O)c1 | 0 | 41 | -18 | . | 69* | -33
CSCC[C@H](N)C(=O)NC[C@H]1O[C@@H](n2cnc3c(N)ncnc32)[C@H](O)[C@@H]1O | 39* | . | 1 | . | 7 | 1
CCn1c(CNc2ccc(Cl)cc2)nnc1SCC(=O)NCc1ccccc1 | -1 | 22 | -5 | 1 | -4 | -4
O=S(=O)(c1cccc(Cl)c1)N1CCN(S(=O)(=O)c2ccc3c(c2)OCCO3)CC1 | 43* | . | -1 | . | -15 | -38
COc1ccc(C(CC(=O)O)N2Cc3ccccc3C2=O)cc1OC (stereo not drawn) | -1 | -16 | 5 | -5 | 5 | 8
C[n+]1c(-c2ccccc2)c2cc(N)ccc2c2ccc(N)cc21 | 128* | 29 | -23 | 44 | -64 | 9
COc1ccc2oc(C(=O)NCC3CCCO3)c(C)c2c1 (stereo not drawn) | 0 | 52* | 4 | -1 | -1 | -73
CCOC(=O)N1CCN(S(=O)(=O)c2ccc(C(=O)NNc3nc4c(C)cccc4s3)cc2)CC1 | 130* | -7 | -4 | 0 | 2 | -1
CCCN(CCC)S(=O)(=O)c1ccc(C(=O)O)cc1 | -2 | 28 | 2 | 1 | 7 | -16
ClC1=C(Cl)C(Cl)=C(Cl)C1=C/C=C/c1ccccc1 | 1 | -5 | -9 | 89* | -6 | -21
CCC(c1ccc(O)cc1)C(CC)c1ccc(O)cc1 (stereo not drawn) | 85* | . | 4 | . | 2 | -5
SMILES | PfHsp40 rescue | VHR inh abs | PrPC surface inh | BJeLR lethal | MazF activator | PrP UTR inh
CC1(C(=O)NS(=O)(=O)c2ccccc2Cl)CCN1C(=O)C1(c2ccc(Cl)cc2)CC1 (stereo not drawn) | . | . | 10 | . | . | .
O=C(NCc1ccccc1)c1c(Cl)nc(Cl)c(Cl)c1Cl | -1 | 21 | -2 | 70* | 0 | -5
O=C(NCc1ccccc1)c1nc(S(=O)(=O)Cc2ccccc2)ncc1Cl | 1 | 6 | 5 | 26 | 5 | -16
COc1ccc(OCCCC(=O)OCC(=O)N2CCN(S(=O)(=O)c3ccc(C)cc3C)CC2)cc1 | -1 | . | 6 | . | 4 | -6
O=S(=O)(c1ccc(F)cc1)N1CCC(c2nc3ccccc3o2)CC1 | . | . | -10 | . | . | .
CCOc1cc(NC(=S)NCC(C)C)c(OCC)cc1NC(=O)c1ccco1 | -1 | 51* | 9 | -1 | 7 | -15
NC(=O)C1CCN(S(=O)(=O)c2ccccc2[N+](=O)[O-])CC1 | 0 | 18 | -6 | 11 | 8 | -10
Cn1c2ccccc2c2c(=O)oc3ccccc3c21 | 2 | . | -3 | . | -6 | -39
Cc1c(NC(=O)/C(C#N)=C/c2ccc(-c3ccc(Cl)c(Cl)c3)o2)c(=O)n(-c2ccccc2)n1C | 1 | 14 | -1 | -12 | -4 | -9
COc1ccc(C(=O)CSc2nnc(CNc3ccc(C)cc3C)o2)cc1 | 1 | -1 | -7 | -3 | 2 | -26
NC(=O)c1ccsc1NC(=O)CS(=O)(=O)c1ccc(Cl)cc1 | 0 | 56* | -4 | 2 | 5 | -4
Cc1cc2cc(CNC(=O)Cc3ccc([N+](=O)[O-])cc3)ccc2n1C | -2 | -3 | 15 | 1 | 6 | -15
CCOc1ccc(NC(=O)c2cc(S(=O)(=O)N3CCOCC3)cs2)cc1 | -1 | 36 | 2 | -2 | 3 | -2
CC(C)c1ccc[n+](-c2nc([O-])sc2C=O)c1 | . | 5 | -12 | 3 | -4 | .
Cc1ccc(-c2cc(-c3ccc(C)cc3)[n+](-c3ccccc3)c(-c3ccc(C)cc3)c2)cc1 | 229* | . | . | 68* | 26 | 46
CC1(C)Cc2c(sc3ncn4nnnc4c23)CO1 | . | 52* | . | . | . | .
CNC(=S)Nc1ccc(C23CC4CC(CC(C4)C2)C3)cc1 | 179* | 30 | 3 | -6 | 0 | -21
CNCCc1ccc(OC)c(OC)c1 | 2 | 14 | -3 | 4 | 8 | -12
CCOC(=O)c1ccc(NC(=O)c2ncn3c2C(=O)NC[C@@H]3C)cc1 | . | . | 6 | . | 5 | .
COc1cc(/C=C/C(=O)NCCN2CCOCC2)cc(OC)c1OC | 0 | -10 | 1 | 1 | 5 | -17

Bioassay records: PubChem, several laboratories
